The values below come from PubChem BioAssay.

Active and inactive are the calls of the source. No rule for the calls is given here.

For the assay, the target named is Pantothenate synthetase (Mycobacterium tuberculosis (strain ATCC 25618 / H37Rv)) (UniProt P9WIL5). Description: Recombinant Mtb pantothenate synthetase (PanC) inhibitors, coupled enzyme, confirmatory (AID 375).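 Also: 0% = full reaction with vehicle and 100% = no enzyme background.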 Conditions: coupled enzyme assay; at 10 µM, active compounds read high.
Chain of Pantothenate synthetase (Mycobacterium tuberculosis (strain ATCC 25618 / H37Rv)) (P9WIL5 whole entry, looked up): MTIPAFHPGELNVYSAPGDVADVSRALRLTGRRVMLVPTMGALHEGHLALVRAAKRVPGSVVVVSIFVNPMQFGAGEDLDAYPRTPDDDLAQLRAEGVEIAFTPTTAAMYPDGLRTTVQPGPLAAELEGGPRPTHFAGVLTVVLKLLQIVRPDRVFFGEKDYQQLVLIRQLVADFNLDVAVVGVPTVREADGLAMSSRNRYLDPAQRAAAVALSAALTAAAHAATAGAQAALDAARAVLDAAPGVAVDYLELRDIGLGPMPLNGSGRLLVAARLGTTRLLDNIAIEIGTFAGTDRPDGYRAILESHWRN
Regarding `CCCSc1nc(N)c(C#N)c(-c2ccc(C)cc2)c1C#N`, the inhibition is 2% (inactive).

`O=C(Nc1cc(Cl)ccc1Cl)c1noc2c1CCCC2`: the inhibition was 2% (inactive).

For `CCOC(=O)c1cnc(-n2nc(C)cc2C)nc1NC(C)c1ccccc1` (stereo not given), the inhibition was 0% (inactive).

In the case of `Oc1cnc2ccccc2c1CN1CCOCC1`, the inhibition is 4% (inactive).

Take `CCOC(=O)CSC1=C(C#N)C(c2ccc(C)o2)CC(=O)N1` (stereo not given): the inhibition was 0% (inactive).

Turning to `CC(C)C(NC(=O)c1ccc(S(=O)(=O)N2CCOCC2)cc1)c1nc2ccccc2[nH]1` (stereo not given), the inhibition is 0% (inactive).

`Cc1ccc(C)c2[nH]c(=O)c(CCNC(=O)CC(C)(C)C)cc12`: the inhibition is 4% (inactive).

`Cc1cc(=O)[nH]c(SCC(=O)NCc2ccco2)n1`: the inhibition was 0% (inactive).

With `CCNCC(O)COCC(O)CNCC` (stereo not given), the inhibition is 0% (inactive).

Turning to `CCOC(=O)c1cc(-c2ccc(Cl)s2)nc2c1c(C)nn2C`, the inhibition is 0% (inactive).

Take `O=C(CN1CCN(C(=O)c2ccccc2)CC1)Nc1ncc(Br)cc1Br`: the inhibition is 0% (inactive).

With `Cc1ccc(S(=O)(=O)N2CCC(C(=O)N[C@@H](Cc3ccccc3)C(=O)O)CC2)cc1`, the inhibition was 0% (inactive).

On to `COC(=O)c1ccccc1NC(=O)c1noc2c1CCC2`, for which the inhibition is 0% (inactive).

`COc1cccc(C2C(C(N)=O)=C(C)Nc3nc(CCCO)nn32)c1OC` (stereo not given): the inhibition was 3% (inactive).

For the compound `Cc1cccc(C)c1OCc1nnc(SCC(=O)Nc2ccccc2F)o1`, the inhibition was 0% (inactive).

With `O=C(CN(Cc1ccc(F)cc1)C(=O)c1ccco1)NCc1ccc(F)cc1`, the inhibition was 0% (inactive).

Regarding `CCOC(=O)C1CCN(S(=O)(=O)c2cccc(-c3csc(C)n3)c2)CC1`, the inhibition was 0% (inactive).

Take `COCCCn1c(SCC(=O)Nc2cccc(C)n2)nnc1-c1ccco1`: the inhibition is 0% (inactive).

As to `COc1cccc(-c2nc(-c3ccc(NC(=O)Cc4ccccc4OC)cc3)no2)c1`, the inhibition is 11% (inactive).

For `CCOC(=O)c1c(C)c(C(=O)NCCN2CCOCC2)c(C)n1C`, the inhibition was 4% (inactive).

For `COC(=O)Nc1ccc(S(=O)(=O)N(C)CC(F)(F)C(F)F)cc1`, the inhibition was 6% (inactive).

For the compound `Cn1c(-c2ccccc2)c(CCO)c2ccccc21`, the inhibition is 9% (inactive).

`CCS(=O)(=O)c1nc2ccccc2n1CC(=O)N1CCOCC1`: the inhibition was 0% (inactive).

As to `CCCOC(=O)c1[nH]c2c(c1C)C(=O)CC(c1cc(OC)c(OC)c(OC)c1)C2` (stereo not given), the inhibition was 0% (inactive).

Regarding `Cn1c(C(=O)OC(C(=O)NC2CCCC2)c2cccnc2)cc2sccc21` (stereo not given), the inhibition is 0% (inactive).

As for `O=C(CCS(=O)(=O)c1cc(Br)cc2c1N(C(=O)C1CC1)CC2)NCC1CCCO1` (stereo not given), the inhibition was 0% (inactive).

In the case of `Cn1c(=O)c2c(nc(NCc3ccco3)n2C/C=C/c2ccccc2)n(C)c1=O`, the inhibition is 0% (inactive).

In the case of `CC(C)(C)c1ccc(C(O)CCCN2CCC(C(O)(c3ccccc3)c3ccccc3)CC2)cc1` (stereo not given), the inhibition is 0% (inactive).

As for `CCOc1ccc2[nH]c(=O)c(CN(Cc3ccccc3)C(=O)N3CCCC3)cc2c1`, the inhibition is 6% (inactive).

For the compound `C/C(Nc1cccc(F)c1)=C(/C#N)C(N)=O`, the inhibition was 3% (inactive).

Consider `O=C(CCS(=O)(=O)c1cccc2nsnc12)N1CCN(Cc2ccc3c(c2)OCO3)CC1`, for which the inhibition is 0% (inactive).

Consider `CCc1c(C)c2ccc(OCC(=O)OC)cc2oc1=O`, for which the inhibition is 0% (inactive).

As for `Cc1nn(S(=O)(=O)N2CCCCC2)c(C)c1Br`, the inhibition was 0% (inactive).

Regarding `CCn1cc(C(=O)N2CCN(C(=O)c3ccco3)CC2)c2cc(OC)c(OC)cc2c1=O`, the inhibition is 0% (inactive).

`COC(=O)CN(c1ccc(OC)cc1)S(=O)(=O)c1ccc(OC)c(OC)c1`: the inhibition was 0% (inactive).

Turning to `Cc1ccc(NCc2nnc(SCC(=O)NCc3ccco3)n2CC2CCCO2)cc1Cl` (stereo not given), the inhibition is 3% (inactive).

Turning to `COC(=O)[C@H](CCSC)NC(=O)Nc1cc(C)ccc1C`, the inhibition was 0% (inactive).

As to `Cc1cccc(C)c1NC(=O)N1CCN(C2CCCCC2)CC1`, the inhibition is 0% (inactive).

With `Cc1cc(NCCCn2ccnc2)n2c(nc3ccccc32)c1C#N`, the inhibition is 0% (inactive).

For the compound `COc1ccc(NC(=O)Cn2nnc(-c3ccccc3N)n2)cc1OC`, the inhibition was 0% (inactive).
